Consider 40 molecules from PubChem BioAssay (NCI).

Compounds without any hit were thinned out: in the full panel of roughly 83,000, 20% have a hit.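 For each line, cells grew in 96-well plates with the test compound present at a single concentration for 48 hours.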 A number with no mark means an inactive call. Active and inactive are the calls of the source.

The experiment deals with KM12 colon. Nature of the experiment: NCI-60 one-dose screen, 48 h (100 = growth as untreated, 0 = no growth, -100 = all killed). To be noted: 10 µM unless noted. As for the experimental part: Growth inhibition of the KM12 human tumor cell line is measured as a screen for anti-cancer activity. Cells are grown in 96 well plates and exposed to the test compound for 48 hours. Compounds are tested at a single concentration, which is 10^-5 M for most compounds. The reported endpoint is percent growth (GI% or GIPRCNT), where numbers from 0 - 100% represent growth inhibition, and numbers from -100% - 0 represent cell death. For example, a value of 40 represents 60% growth inhibition. A value of 0 means no net growth occurred over the course of the experiment. A value of -40 indicates 40% of cells at the beginning of the experiment died by the end of the experiment. A value of -100 means all cells are dead at the end of the experiment.
NCI-60 Human Tumor Cell Lines Screen was performed using the standard one-dose NCI protocol, which is described in more detail at https://dtp.cancer.gov/discovery_development/nci-60/default.htm.
Compounds with GIPRCNT values below 10 were considered active. Activity score was based on GIPRCNT using the following formula: […]
Score is 0 for GIPRCNT values of 100 or above, 50 for GIPRCNT values of 0, and 100 for GIPRCNT values of -100.
As for `CC1(C)CC[C@]2(CO)CC[C@]3(C)[C@H](CC[C@@H]4[C@@]5(C)CCCNC(C)(C)[C@@H]5CC[C@]43C)[C@H]2[C@H]1O`, the growth was 77.9%.
For the molecule `CC(C)(C)n1cc(-c2ccnc(NCCCNS(=O)(=O)c3ccc(C(F)(F)F)cc3)c2)c(-c2cccc(F)c2)n1`, the growth was 65.7%.
Turning to `CC[N+]1(CC)CC[N+]2(CCCC(C)CC2)CC1` (stereo not given), the growth is 104%.
Regarding `CC(=O)OC(c1ccccc1)C1CCOC1=O` (stereo not given), the growth was 106%.
In the case of `COc1cc(C(=O)n2nc(N3CCOCC3)c3cc(-n4cccc4)ccc32)cc(OC)c1OC`, the growth was 81.8%.
For the molecule `C=C1C(=O)O[C@H]2[C@H]1CC/C(COC(=O)NCc1ccc(Cn3c(=O)sn(-c4ccc(C#N)cc4)c3=O)cc1)=C\CC[C@@]1(C)O[C@@H]21`, the growth was 101%.
With `COc1ccc(/C=C(/C(=O)n2cnnn2)c2cc(OC)c(OC)c(OC)c2)cc1`, the growth was 17.7%.
As for `COc1cccc(C(=O)NNc2nc(Cl)nc(Cl)n2)c1`, the growth is 105%.
The value for `CC1(C)N=C(N)N=C(N)N1c1cccc(CCc2ccccc2)c1` was 21.9%; that for `O=C(Cc1ccc(NC(=O)c2cccc(Cl)c2)cc1)NCc1ccccc1` was 24.8%; that for `CCCCCCCCCCCCCOC(=O)c1c(C)[nH]c(/C=C2\N=C(c3ccc[nH]3)C=C2OC)c1C` was 12.7%.
Regarding `O=C(NC1CC(F)C1)c1cc2cccnc2n1-c1ccc(Cl)c(Cl)c1` (stereo not given), the growth is 98.5%.
`C=C(C)[C@@H]1CC[C@]2(COC(C)=O)CC[C@]3(C)[C@H](CC[C@@H]4[C@@]5(C)CCCN(C(C)=O)C(C)(C)[C@@H]5CC[C@]43C)[C@@H]12`: the growth was 5.81% (active).
For the molecule `C=Cc1cnc(Nc2ccc(OC)cc2)nc1NCCCNC(=O)C1CCC1`, the growth was 39.1%.
As for `Cc1c(Cl)cccc1C(=O)Nc1nc2c(s1)CN(C(=O)c1ccc(C(F)(F)F)cc1)CC2`, the growth is 18.9%.
Turning to `C[n+]1ccc(CCc2c[nH]c3ccccc23)cc1`, the growth was 70.8%.
For the molecule `CN(C)c1ccc(-c2ccc3c(c2)c(-c2ccccc2)nc(=O)n3C)cn1`, the growth was 43.2%.
As to `CCNc1nc(O)c(/C=C2\C=Nc3ncccc32)s1`, the growth was 6.24% (active).
For the molecule `C/C(=N\O)[C@@H]1CC[C@]2(CO)CC[C@]3(C)[C@H](CC[C@@H]4[C@@]5(C)CCCNC(C)(C)[C@@H]5CC[C@]43C)[C@@H]12`, the growth is 83.6%.
Regarding `COCCn1cc(-c2csc(-c3c[nH]c4ccc(Br)cc34)n2)c2cccnc21`, the growth was 13.4%.
As for `CCCCNc1cc(-c2cn[nH]c2-c2cc(C)cc(OC)c2)nc(-c2cccnc2)n1`, the growth was 93.9%.
As to `CCNC(=O)Oc1ccc(/C(=C(/C)Cc2ccc(OC)cc2)c2ccc(OCCN3CCCCC3)cc2)cc1`, the growth was 67.8%.
`CCOC(=O)c1cc(C(=O)c2cc(OC)c(OC)c(OC)c2)n2ccccc12`: the growth is 25.2%.
Take `O=C(Nc1ccc(Br)cc1)C1=NCCCCN1`: the growth was 75.6%.
Consider `O=C(Nc1ncc(Cc2cc(C(F)(F)F)ccc2Cl)s1)c1cccs1`, for which the growth was 29.5%.
With `Cc1n[nH]c2ccc(Br)cc2c1=O`, the growth is 95.9%.
Regarding `O=C(C1=Cc2cc3ccccc3n2Cc2cnnn21)c1ccc(O)cc1`, the growth was 29.5%.
Take `COc1ccc(C#Cc2ccc(=O)oc2-c2cc(OC)c(OC)c(OC)c2)cc1O`: the growth was 26.8%.
Turning to `C#CC#CC#CC#CC#CC#CC#CC#CC[C@@H]1OC[C@@H](COC(=O)O[C@@H](C(=O)O[C@H]2C[C@@]3(O)[C@@H](OC(=O)c4ccccc4)[C@@H]4[C@]5(OC(C)=O)CO[C@@H]5C[C@H](O)[C@@]4(C)C(=O)[C@H](OC(C)=O)C(=C2C)C3(C)C)[C@@H](NC(=O)c2ccccc2)c2ccccc2)O1`, the growth was 96.6%.
In the case of `C=C1C(=O)O[C@H]2[C@H]1CC/C(COC(=O)c1ccc(C(=O)O)s1)=C\CC[C@@]1(C)O[C@@H]21`, the growth is 55.6%.
As to `COc1ccc2c(c1)c(-c1nc(-c3c[nH]c4ncccc34)cs1)cn2CCCN1CCOCC1`, the growth is 17%.
For the molecule `CN(Cc1cnc2nc(N)nc(N)c2n1)c1ccc(C(=O)NC(CCC(=O)O)C(=O)O)cc1Br` (stereo not given), the growth was 28.4%.
The value for `CS(=O)(=O)c1ccc(NC(=O)c2ccccc2)nc1` was 107%; that for `CCn1c(-c2cc3c([nH]c4ccccc43)c(-c3cccc(O)c3)n2)n[nH]c1=S` was 28.4%.
`c1ccc(CCNc2c3ccccc3nc3ccccc23)cc1`: the growth is 57.4%.
In the case of `COc1ccc(C(=O)/C=C/c2ccc(Cl)cc2)cc1S(=O)(=O)Nc1c(N)nc(SC)[nH]c1=O`, the growth was 12.8%.
Take `CNC(C)[C@H]1CCC2C3CC=C4C(=O)[C@@H](NC(=O)C=C(C)C)CC[C@]4(C)C3CC[C@@]21C` (stereo not given in full): the growth is 10.1%.
To `Cc1ccc2nc(/C(C#N)=C(/CCCO)NC(Cc3ccccc3)C(=O)OCc3ccccc3)[nH]c(=O)c2c1` (stereo not given) belongs 109%; to `CCCC(CC)(C(=O)Nc1ccc2nc(C)cc(N)c2c1)C(=O)Nc1ccc2nc(C)cc(N)c2c1`, 109%.
Turning to `Cn1ccc(=O)nc1`, the growth was 95%.
